Reference: article PMC8384837, “Expanding the binding specificity for RNA recognition by a PUF domain”

Columns and labels:
Test in all cases: yeast three-hybrid, YBZ-1, SC-Leu-His + 0.5 mM 3-AT, 4 days
Conditions in all cases: tags: N-Gal4 AD-HA kept; label: inside an RPR1-promoter hybrid RNA with tandem MS2 sites; ssRNA
PUM1 PUF domain R5-DRQ = PUM1 PUF domain R5-DRQ (Homo sapiens, UniProt Q14671 828-1176, C1007D)
Outline: (§1)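 Each repeat of the Pumilio-1 PUF domain was randomized at its three base-contacting residues, and these libraries were co-expressed from a centromeric plasmid with matching RNA elements in strain YBZ-1. After four days on SC-Leu (input) or SC-Leu-His + 0.5 mM 3-AT (selection), the repeat regions were PCR-amplified and Illumina-sequenced. The interaction score compares variant frequency between input and selection as a log change, computed in log2 with a pseudocount of 1 for absent variants.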

PUM1 PUF domain R5-KRP = PUM1 PUF domain R5-KRP (Homo sapiens, UniProt Q14671 828-1176, C1007K;Q1011P)
Outline: as §1

PUM1 PUF domain R5-RFD = PUM1 PUF domain R5-RFD (Homo sapiens, UniProt Q14671 828-1176, C1007R;R1008F;Q1011D)
Outline: as §1

PUM1 PUF domain R1-TLF = PUM1 PUF domain R1-TLF (Homo sapiens, UniProt Q14671 828-1176, S863T;R864L;Q867F)
Outline: as §1

PUM1 PUF domain R1-RIS = PUM1 PUF domain R1-RIS (Homo sapiens, UniProt Q14671 828-1176, S863R;R864I;Q867S)
Outline: as §1

PUM1 PUF domain R5-RQC = PUM1 PUF domain R5-RQC (Homo sapiens, UniProt Q14671 828-1176, C1007R;R1008Q;Q1011C)
Outline: as §1

PUM1 PUF domain R5-DHW = PUM1 PUF domain R5-DHW (Homo sapiens, UniProt Q14671 828-1176, C1007D;R1008H;Q1011W)
Outline: as §1

PUM1 PUF domain R8-RGR = PUM1 PUF domain R8-RGR (Homo sapiens, UniProt Q14671 828-1176, N1122R;Y1123G;Q1126R)
Outline: as §1

PUM1 PUF domain R4-CRS = PUM1 PUF domain R4-CRS (Homo sapiens, UniProt Q14671 828-1176, N971C;H972R;Q975S)
Outline: as §1

PUM1 PUF domain R5-CTR = PUM1 PUF domain R5-CTR (Homo sapiens, UniProt Q14671 828-1176, R1008T;Q1011R)
Outline: as §1

Sequence of PUM1 PUF domain R5-RQC (Q14671 828-1176 C1007R/R1008Q/Q1011C): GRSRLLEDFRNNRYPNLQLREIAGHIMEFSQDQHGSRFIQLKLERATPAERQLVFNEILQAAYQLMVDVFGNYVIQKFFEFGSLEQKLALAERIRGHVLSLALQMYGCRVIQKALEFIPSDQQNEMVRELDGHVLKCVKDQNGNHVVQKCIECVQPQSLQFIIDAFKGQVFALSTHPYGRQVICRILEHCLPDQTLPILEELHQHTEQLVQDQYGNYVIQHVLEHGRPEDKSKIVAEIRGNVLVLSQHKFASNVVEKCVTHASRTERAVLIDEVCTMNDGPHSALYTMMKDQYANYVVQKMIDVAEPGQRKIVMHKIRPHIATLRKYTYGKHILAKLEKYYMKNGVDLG
Sequence of PUM1 PUF domain R5-RFD (Q14671 828-1176 C1007R/R1008F/Q1011D): as the sequence (Q14671 828-1176 C1007R/R1008Q/Q1011C) above, with Q181F, C184D counted along it
Sequence of PUM1 PUF domain R8-RGR (Q14671 828-1176 N1122R/Y1123G/Q1126R): as the sequence (Q14671 828-1176 C1007R/R1008Q/Q1011C) above, with R180C, Q181R, C184Q, N295R, Y296G, Q299R counted along it
Sequence of PUM1 PUF domain R5-DRQ (Q14671 828-1176 C1007D): as the sequence (Q14671 828-1176 C1007R/R1008Q/Q1011C) above, with R180D, Q181R, C184Q counted along it
Sequence of PUM1 PUF domain R5-CTR (Q14671 828-1176 R1008T/Q1011R): as the sequence (Q14671 828-1176 C1007R/R1008Q/Q1011C) above, with R180C, Q181T, C184R counted along it
Sequence of PUM1 PUF domain R5-KRP (Q14671 828-1176 C1007K/Q1011P): as the sequence (Q14671 828-1176 C1007R/R1008Q/Q1011C) above, with R180K, Q181R, C184P counted along it
Sequence of PUM1 PUF domain R4-CRS (Q14671 828-1176 N971C/H972R/Q975S): as the sequence (Q14671 828-1176 C1007R/R1008Q/Q1011C) above, with N144C, H145R, Q148S, R180C, Q181R, C184Q counted along it
Sequence of PUM1 PUF domain R1-TLF (Q14671 828-1176 S863T/R864L/Q867F): as the sequence (Q14671 828-1176 C1007R/R1008Q/Q1011C) above, with S36T, R37L, Q40F, R180C, Q181R, C184Q counted along it
Sequence of PUM1 PUF domain R5-DHW (Q14671 828-1176 C1007D/R1008H/Q1011W): as the sequence (Q14671 828-1176 C1007R/R1008Q/Q1011C) above, with R180D, Q181H, C184W counted along it
Sequence of PUM1 PUF domain R1-RIS (Q14671 828-1176 S863R/R864I/Q867S): as the sequence (Q14671 828-1176 C1007R/R1008Q/Q1011C) above, with S36R, R37I, Q40S, R180C, Q181R, C184Q counted along it

GGCUAGAACUAGUGGAUCCCCCGGCGCCCGGCGGCUCGAGCCCGGGUAAGUGUGAAUAGUCUGCAUGCCGCCGGGCGCCAUGCCUGCAGGUCGACUCUAGAAAACAUG
binding signal (PUM1 PUF domain R5-DRQ): 3.23 log2 enrichment (interaction score) | binding signal (PUM1 PUF domain R5-KRP): 0.17 log2 enrichment (interaction score) | binding signal (PUM1 PUF domain R5-RFD): 2.73 log2 enrichment (interaction score)

GGCUAGAACUAGUGGAUCCCCCGGCGCCCGGCGGCUCGAGCCCGGGUAAGUGUAAAUUGUCUGCAUGCCGCCGGGCGCCAUGCCUGCAGGUCGACUCUAGAAAACAUG
binding signal (PUM1 PUF domain R1-TLF): 4.45 log2 enrichment (interaction score) | binding signal (PUM1 PUF domain R1-RIS): 3.81 log2 enrichment (interaction score)

GGCUAGAACUAGUGGAUCCCCCGGCGCCCGGCGGCUCGAGCCCGGGUAAGUGUUAAUAGUCUGCAUGCCGCCGGGCGCCAUGCCUGCAGGUCGACUCUAGAAAACAUG
binding signal (PUM1 PUF domain R5-RQC): 4.83 log2 enrichment (interaction score) | binding signal (PUM1 PUF domain R5-DHW): 3.46 log2 enrichment (interaction score) | binding signal (PUM1 PUF domain R5-RFD): 4.39 log2 enrichment (interaction score)

GGCUAGAACUAGUGGAUCCCCCGGCGCCCGGCGGCUCGAGCCCGGGUAAGUGUAAAUAGUCUGCAUGCCGCCGGGCGCCAUGCCUGCAGGUCGACUCUAGAAAACAUG
binding signal (PUM1 PUF domain R8-RGR): 1.23 log2 enrichment (interaction score) | binding signal (PUM1 PUF domain R5-RQC): 1.84 log2 enrichment (interaction score) | binding signal (PUM1 PUF domain R4-CRS): 2.69 log2 enrichment (interaction score) | binding signal (PUM1 PUF domain R5-CTR): 1.1 log2 enrichment (interaction score) | binding signal (PUM1 PUF domain R5-RFD): 2.18 log2 enrichment (interaction score)

GGCUAGAACUAGUGGAUCCCCCGGCGCCCGGCGGCUCGAGCCCGGGUAAGUGUCAAUAGUCUGCAUGCCGCCGGGCGCCAUGCCUGCAGGUCGACUCUAGAAAACAUG
binding signal (PUM1 PUF domain R5-DRQ): 3.34 log2 enrichment (interaction score) | binding signal (PUM1 PUF domain R5-RQC): 4.74 log2 enrichment (interaction score) | binding signal (PUM1 PUF domain R5-KRP): 2.24 log2 enrichment (interaction score) | binding signal (PUM1 PUF domain R5-CTR): 4.38 log2 enrichment (interaction score) | binding signal (PUM1 PUF domain R5-RFD): 4.17 log2 enrichment (interaction score)

GGCUAGAACUAGUGGAUCCCCCGGCGCCCGGCGGCUCGAGCCCGGGUAAGCGUAAAUAGUCUGCAUGCCGCCGGGCGCCAUGCCUGCAGGUCGACUCUAGAAAACAUG
binding signal (PUM1 PUF domain R8-RGR): 2.53 log2 enrichment (interaction score)
